Source: PubChem BioAssay (NCATS)
Values without a mark were called inactive. For part of these data: Results with a measured potency or affinity are listed apart. Calls of active or inactive are those of the source. The rule behind the calls is not given here.

What was measured:
[1] = Ebola virus entry assay, green fluorescence channel
[2] = Ebola virus entry assay, blue channel fluorescence
[3] = Ebola virus entry assay, ratio channel
[4] = Ebola virus entry assay, green channel fluorescence
[5] = Ebola virus entry assay, reporter ratio channel; Channel type: primary
[6] = Ebola virus entry assay, blue channel (ratio component)
Throughout, for efficacy: 0% is about no effect.

| Structure (SMILES) | efficacy [1] [%] | AC50 [2] | AC50 [3] | outcome [4] | AC50 [5] | outcome [3] | outcome [5] | outcome [2] | outcome [6] |
| --- | --- | --- | --- | --- | --- | --- | --- | --- | --- |
| C#CC1(O)CC[C@H]2[C@@H]3CCC4=CCCC[C@@H]4[C@H]3CC[C@@]21C (some centres undefined) | 7.54 | 22.4 µM (active) | 22.4 µM (active) | inactive | 22.4 µM (active) |  |  |  |  |
| C=C[C@@]1(C)CC(=O)[C@]2(O)[C@@]3(C)[C@@H](O)CCC(C)(C)[C@@H]3[C@H](O)[C@H](OC(C)=O)[C@@]2(C)O1 | 10.9 | 10 µM (active) |  | inactive |  | inactive | inactive |  |  |
| COCCc1ccc(OCC2CO2)cc1 (centres undefined) | 25.5 |  |  | inactive |  | inactive | inactive | inactive |  |
| OC(CCN1CCCCC1)(c1ccccc1)C1CC2C=CC1C2 (centres undefined) | -14.6 | 12.6 µM (active) |  | inactive |  | inactive | inactive |  |  |
| CCN(CC)CCSC(=O)C(c1ccccc1)c1ccccc1 | -29.7 | 31.6 µM (active) |  | inactive | 39.8 µM (active) | inactive |  |  |  |
| CC(C)NCC(O)COc1ccc(COCCOC(C)C)cc1 (centres undefined) | 22.5 | 15.8 µM (active) | 12.6 µM (active) | inactive | 12.6 µM (active) |  |  |  |  |
| Cc1c(C)n(CCN(C)C)c2ccc(C(=O)OCCN(C)C)cc12 | -26.4 | 2.24 µM (active) | 2.51 µM (active) | inactive | 2.51 µM (active) |  |  |  |  |
| CC(C)NCC(O)c1ccc2ccccc2c1 (centres undefined) | 20.8 | 31.6 µM (active) | 25.1 µM (active) | inactive | 25.1 µM (active) |  |  |  |  |
| CCC(C)(C)c1ccc(CC(C)CN2C[C@@H](C)O[C@@H](C)C2)cc1 (some centres undefined) | -29.5 | 39.8 µM (active) |  | inactive | 39.8 µM (active) | inactive |  |  |  |
| Cc1cccc(N(C)C(=S)Oc2ccc3ccccc3c2)c1 | 22.5 | 25.1 µM (active) | 25.1 µM (active) | inactive | 25.1 µM (active) |  |  |  |  |
| O=C(Nc1ccc(Cl)cc1)Nc1ccc(Cl)c(Cl)c1 | -28.2 | 15.8 µM (active) | 12.6 µM (active) | inactive | 12.6 µM (active) |  |  |  |  |
| COc1cc([C@H]2Oc3cc([C@H]4Oc5cc(O)cc(O)c5C(=O)[C@@H]4O)ccc3O[C@@H]2CO)ccc1O | 13.5 | 39.8 µM (active) |  | inactive | 44.7 µM (active) | inactive |  |  |  |
| Cc1ccc(CCn2c3c(c4cc(Cl)ccc42)CN(C)CC3)cn1 | 26.4 | 14.1 µM (active) | 17.8 µM (active) | inactive | 17.8 µM (active) |  |  |  |  |
| CCc1cc(Cl)c(OC)c(C(=O)NC[C@@H]2CCCN2CC)c1O | 38.6 | 31.6 µM (active) | 20 µM (active) | inactive | 20 µM (active) |  |  |  |  |
| CCCCN=C(N)N=C(N)N | 24.1 |  |  | inactive |  | inactive | inactive | inactive |  |
| Cc1cc(CC(=O)O)n(C)c1C(=O)c1ccc(Cl)cc1 | 24 |  |  | inactive |  | inactive | inactive | inactive |  |
| CN(C)CCN(Cc1ccccc1)c1ccccn1 | 35.7 | 22.4 µM (active) | 20 µM (active) | inactive | 20 µM (active) |  |  |  |  |
| COc1ccc(CN2CCN(C(c3ccc(F)cc3)c3ccc(F)cc3)CC2)c(OC)c1OC | 25.5 | 7.08 µM (active) | 10 µM (active) | inactive | 10 µM (active) |  |  |  |  |
| COc1ccc2nc(NC(=O)Nc3ccccc3)sc2c1 | -33.8 | 22.4 µM (active) | 15.8 µM (active) | inactive | 15.8 µM (active) |  |  |  |  |
| CC(C)=CCOc1ccc(/C=C/C(=O)c2ccc(OCC=C(C)C)cc2OCC(=O)O)cc1 | -15.5 |  |  | inactive |  | inactive | inactive | inactive |  |
| C=CCOc1cc(Cl)ccc1C(=O)NCCN(CC)CC | -28.4 | 14.1 µM (active) | 15.8 µM (active) | inactive | 15.8 µM (active) |  |  |  |  |
| O=c1oc2c(O)c(O)cc3c(=O)oc4c(O)c(O)cc1c4c23 | 33.8 | 11.2 µM (active) | 11.2 µM (active) | inactive | 11.2 µM (active) |  |  |  |  |
| O=S1(=O)c2cccc3cccc(c23)N1CCCN1CCN(c2ccc(F)cc2)CC1 | -13.1 | 25.1 µM (active) | 25.1 µM (active) | inactive | 25.1 µM (active) |  |  |  |  |
| CCOC(=O)C1=C[C@]2(CC)CCCN3CCc4c(n1c1ccccc41)[C@@H]32 | -42.6 | 12.6 µM (active) | 17.8 µM (active) | inactive | 17.8 µM (active) |  |  |  |  |
| CCOc1ccc2nc(S(N)(=O)=O)sc2c1 | 31.6 |  |  | inactive |  | inactive | inactive | inactive |  |
| Cc1cc(=O)oc2cc(O)ccc12 | -26.6 |  |  | inactive |  | inactive | inactive | inactive |  |

| Structure (SMILES) | efficacy [1] [%] | AC50 [2] | AC50 [3] | outcome [4] | AC50 [5] | outcome [3] | outcome [5] | outcome [2] | outcome [6] |
| --- | --- | --- | --- | --- | --- | --- | --- | --- | --- |
| COc1ccc2cc3[n+](cc2c1OC)CCc1cc2c(cc1-3)OCO2 | 30.3 |  |  | inactive |  | inactive | inactive | inactive |  |
| Cn1cnc2c1c(=O)[nH]c(=O)n2C | -13.7 |  |  | inactive |  | inactive | inactive | inactive |  |
| CC[C@H](c1ccc(O)cc1)[C@@H](CC)c1ccc(O)cc1 | -12.4 | 20 µM (active) | 25.1 µM (active) | inactive | 25.1 µM (active) |  |  |  |  |
| CCC1(c2cnc[nH]2)Cc2ccccc2C1 | -11.3 | 25.1 µM (active) |  | inactive | 31.6 µM (active) | inactive |  |  |  |
| CO[C@]1(NC(=O)CSC(F)F)C(=O)N2C(C(=O)O)=C(CSc3nnnn3CCO)CO[C@H]21 | -28.6 |  |  | inactive |  | inactive | inactive | inactive |  |
| Cc1cc2nc3ccc(=[N+](C)C)cc-3sc2cc1N | -32.6 | 39.8 µM (active) |  | inactive |  | inactive | inactive |  |  |
| CC(C)OC(=O)C(C(=O)OC(C)C)=C1SC=CS1 | -38.6 | 39.8 µM (active) |  | inactive |  | inactive | inactive |  |  |
| N[C@@H](CSCCCO)C(=O)O | 25.1 |  |  | inactive |  | inactive | inactive | inactive | inactive |
| CCOc1ccc(C(=O)OCCN(CC)CC)cc1 | 22.6 |  |  | inactive |  | inactive | inactive | inactive | inactive |
| Oc1ccc(Cl)cc1Cc1cc(Cl)ccc1O | 31.6 | 3.55 µM (active) | 11.2 µM (active) | inactive | 11.2 µM (active) |  |  |  |  |
| Oc1c(Cl)cc(Cl)cc1Sc1cc(Cl)cc(Cl)c1O | -26.7 | 11.2 µM (active) | 22.4 µM (active) | inactive | 22.4 µM (active) |  |  |  |  |
| CCCCCCCCCCCCCCCCC(C(=O)O)C(O)(CC(=O)O)C(=O)O (centres undefined) | -32 |  |  | inactive |  | inactive | inactive | inactive |  |
| C#C[C@]1(OC(C)=O)CC[C@H]2[C@@H]3CCC4=C/C(=N/O)CC[C@@H]4[C@H]3CC[C@@]21CC | -27.8 | 39.8 µM (active) |  | inactive | 39.8 µM (active) | inactive |  |  |  |
| C=CC[N+]1([C@H]2C[C@H]3[C@@H]4CC[C@H]5C[C@H](OC(C)=O)[C@@H](N6CCCCC6)C[C@]5(C)[C@H]4CC[C@]3(C)[C@H]2OC(=O)CC)CCCCC1 | 47.7 | 14.1 µM (active) |  | inactive | 28.2 µM (active) | inactive |  |  |  |
| Clc1ccc(Nc2nnc(Cc3ccncc3)c3ccccc23)cc1 | -25.3 | 15.8 µM (active) |  | inactive | 31.6 µM (active) | inactive |  |  |  |
| CCC1Nc2cc(Cl)c(S(N)(=O)=O)cc2S(=O)(=O)N1 (centres undefined) | -28.2 |  |  | inactive |  | inactive | inactive | inactive |  |
| C=CCOc1ccccc1OCC(O)CNC(C)C (centres undefined) | -13.2 | 14.1 µM (active) | 14.1 µM (active) | inactive | 14.1 µM (active) |  |  |  |  |
| C#CCN(C)Cc1ccccc1 | -14.7 |  |  | inactive |  | inactive | inactive | inactive | inactive |
| CC1=C(C(=O)O)N2C(=O)[C@@H](NC(=O)[C@H](N)C3=CCC=CC3)[C@H]2SC1 | -21.8 |  |  | inactive |  | inactive | inactive | inactive |  |
| CCOC(=O)n1ccn(C)c1=S | -11.5 |  |  | inactive |  | inactive | inactive | inactive | inactive |
| NC(N)=N/N=C/c1c(Cl)cccc1Cl | -12.6 | 28.2 µM (active) | 28.2 µM (active) | inactive | 28.2 µM (active) |  |  |  |  |
| c1ccc(CCNc2nc(-c3ccccc3)cs2)cc1 | 29.5 | 39.8 µM (active) |  | inactive | 39.8 µM (active) | inactive |  |  |  |
| CCCCC1C(=O)N(c2ccccc2)N(c2ccccc2)C1=O | -25 |  |  | inactive |  | inactive | inactive | inactive |  |
| CN(Cc1ccc(C(C)(C)C)cc1)Cc1cccc2ccccc12 | -29.5 | 35.5 µM (active) |  | inactive | 39.8 µM (active) | inactive |  |  |  |
| Cc1ccc(C(=O)Nc2ccc(S(=O)(=O)O)c3cc(S(=O)(=O)O)cc(S(=O)(=O)O)c23)cc1NC(=O)c1cccc(NC(=O)Nc2cccc(C(=O)Nc3cc(C(=O)Nc4ccc(S(=O)(=O)O)c5cc(S(=O)(=O)O)cc(S(=O)(=O)O)c45)ccc3C)c2)c1 | 21.5 | 39.8 µM (active) | 20 µM (active) | inactive | 20 µM (active) |  |  |  |  |
| Fc1ccc(C(c2ccc(F)cc2)N2CCNCC2)cc1 | 28.7 | 10 µM (active) | 10 µM (active) | inactive | 10 µM (active) |  |  |  |  |
